# Screens from PubChem.
# The list is not random: actives were taken first. Their share in the collection is about 2.3%.
# TGFb SMAD3 inh: qHTS for Inhibitors of TGF-b. HepG2 CAGA-GFP TGF-b/SMAD3 reporter, GFP fluorescence, 18 h; TGF-beta stimulated, 500 pg/mL final. Potency, µM (doses to about 46.1 µM), usual class: inhibitors. 410,000 compounds, 1.2% hits; note: nearly all actives have a fitted effect of over 65% in size
#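 Inhibition was scored as loss of TGF-beta-induced (500 pg/mL final, 18 hours, 37 degrees C) GFP in HEPG2 cells carrying a CAGA-GFP reporter, in DMEM with 1% FBS. Well GFP was summed per cell; Activity was normalised to unstimulated and stimulated DMSO wells, then concentration-response fitting.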
# ATXN2 expr inh: Primary qHTS for Inhibitors of ATXN expression | 360,000 compounds, 0.72% hits | AID 1745845, 2022 | HEK-293 ATXN2-luciferase reporter, luminescence, 24 h | Potency, µM (titrated, usually from 57 µM), most hits filed as inhibitors; note: nearly all actives have a fitted effect of over 55% in size
#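 ATXN2-luciferase reporter cells (luciferase flanked by upstream and downstream ATXN2 gene portions) were treated 24 h at 37 °C with compounds at up to 57 uM. SteadyGlo luminescence gave expression; GF-AFC fluorescence gave viability.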
# ATXN viability: Viability Counterscreen for Primary qHTS for Inhibitors of ATXN expression; 400,000 compounds, 0.49% hits; AID 651635, 2014; S2 cells (HEK-293 line with an ATXN2-luciferase reporter) viability, CellTiter-Fluor protease fluorescence, 24 h; Potency, µM (titrated, usually from 56.7 µM), actives largely listed as cytotoxic; note: nearly all actives have a fitted effect of over 40% in size
# HepG2 viability: qHTS for Inhibitors of TGF-b: Cytotox Counterscreen; HepG2 CAGA-GFP viability, ATP luminescence, 18 h; Potency, µM (doses to about 46.1 µM), most hits filed as cytotoxic; 410,000 compounds, 0.76% hits; AID 588856, 2011
#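 CellTiter-Glo luminescence gave cytotoxicity after 18 hours at 37 degrees C. The cells were HepG2 CAGA-GFP in 1% FBS DMEM, stimulated with 500 pg/mL TGF-beta after compound addition. %Activity was normalised to no-cell wells (complete cell-killing) and DMSO (no toxicity), and curves were fitted and classified.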
# A number is an active result; . = inactive; ? = inconclusive; / = no result given; ! = not active in a repeat; [ ] = remark or other dose. Calls come from the whole dose curve; as a rule, active = well fitted curve in the direction sought with a large enough effect; inconclusive = small, poorly fitted or top-dose-only effect, or another doubt; inactive = no such curve, though single readings can be large; an effect the other way counts as inactive or inconclusive.
SMILES,TGFb SMAD3 inh,ATXN2 expr inh,ATXN viability,HepG2 viability
CCOC(=O)c1nnc(-c2ccccc2)nc1Sc1c(Cl)cccc1Cl,10µM,?,?,.
CN(CCCN(Cc1ccc(Cl)cc1)c1ccc(Br)cn1)C(=S)NCCCc1cnc[nH]1,?,/,/,.
C(=C\c1nc2ccccc2[nH]1)/c1ccccc1,.,?,.,10µM
CC(=O)N1CCC[C@H]1C(=O)NCC1Cc2cc(-c3cnccn3)cc(Cl)c2O1 (some centres undefined),/,/,.,/
COc1cc(OC)nc(Nc2nc(C(N)Cc3ccc(Cl)cc3)cs2)n1 (centres undefined),?,32µM,/,11µM
Cc1cc(C)c(S(=O)(=O)c2ccc(Cl)cc2)c(Cl)n1,.,.,.,.
O=C(c1ccncc1)N1CCC2(CCC(CNC(=O)C3(N4CCOCC4)CCCCC3)O2)CC1 (centres undefined),/,/,.,/
Cc1ccc(Cn2c(C(CO)Nc3nc(-c4ccc(Cl)c([N+](=O)[O-])c4)cs3)nc3ccccc32)cc1 (centres undefined),16µM,.,?,.
O=S(=O)(NCc1ccccc1)c1ccc(NC(=S)NCc2ccco2)cc1,?,/,.,11µM
CN(C)CCNc1ncnc2c1sc1nc(N3CCOCC3)c3c(c12)CC(C)(C)SC3,.,20µM,?,.
C[C@H](C[C@H](O)[C@H]1OC1(C)C)C1=C2C[C@H](O)C3[C@@]4(C)CCC(=O)C(C)(C)C4CC[C@]3(C)[C@@]2(C)CC1 (some centres undefined),?,?,25.1µM,15.8µM
Cc1ccccc1C(O)c1ccncc1 (centres undefined),.,.,.,18µM
CCCCN(C)C(=O)c1ccc(Nc2nc(C(N)Cc3ccc(C(F)(F)F)cc3)cs2)nc1 (centres undefined),?,.,32µM,11µM
COc1cc2c(NC3CCN(C)CC3)nc(N3CCN(C)CC3)nc2cc1OCCCN(C)C,.,/,/,.
CCCSc1nsc(NC(=O)C(c2ccccc2)c2ccccc2)n1,18µM,?,.,6.3µM
COCCN(Cc1cc2cc(C)c(C)cc2nc1Cl)C(=O)Nc1ccccc1,.,.,.,.
Cc1ccc(-c2cc(C3C4C=CCC(C)C4C(=O)N3Cc3ccccc3)ccc2F)cc1 (centres undefined),.,/,/,.
COc1ccc2nc(C)cc(Nc3ccccc3O)c2c1,?,/,?,.
O=C(/C=C/c1ccco1)Oc1cc(Br)cc(/C=N/NC(=O)c2ccccc2O)c1,10µM,?,.,.
CCC(C)Nc1ccc(NC(C)CC)cc1 (centres undefined),11µM!,?,/,13µM!
Fc1ccc(-c2nc(-c3cccs3)[nH]c2-c2ccc(F)cc2)cc1,14µM,.,?,.
Oc1ccc(C[C@H]2CN([C@@H](Cc3ccc(O)cc3)CN3CCC[C@@H]3CN3C(=S)NC[C@@H]3Cc3ccccc3)C(=S)N2CCc2ccccc2)cc1,?,?,?,.
Cn1nc(C(=O)OCc2ccc(F)cc2)c2ccccc2c1=O,.,.,.,.
NC(=O)C1CCN(c2nc(-c3cccc(Cl)c3)cs2)CC1,?,.,.,6.31µM
CCOC(=O)C(C(=O)OCC)N(Cc1cc(OC)ccc1OC)C(=O)C1CC(CO[Si](C)(C)C(C)(C)C)=CN1C(=O)OC(C)(C)C (centres undefined),.,/,/,.
SMILES,TGFb SMAD3 inh,ATXN2 expr inh,ATXN viability,HepG2 viability
Clc1ccc(/C=C/c2ccncc2)cc1Cl,?,/,/,.
CC(=O)Nc1ccccc1N(CC(O)Cn1c2ccccc2c2ccccc21)S(=O)(=O)c1ccc(C)cc1 (centres undefined),?,?,.,.
Cc1ccc(NC(=S)NNc2ccc([N+](=O)[O-])cc2S(=O)(=O)Nc2ccccc2C(=O)O)cc1C,?,.,31.6µM,.
Cn1cc([N+](=O)[O-])c(C(=O)Nc2ccc(C(=O)N3CCCCC3)cc2)n1,?,.,.,8.9µM
CCCSc1nsc(NC(=O)CC)n1,?,.,.,.
c1ccc(-c2nc(N3CCCCCC3)c3ccccc3n2)nc1,.,?,11.2µM,.
Cc1cc(SCC(=O)Nc2cccc(S(=O)(=O)NC3=NCCCCC3)c2)nc2ccccc12,11µM,/,.,.
O=c1c2ccccc2sn1-c1ccc(F)cc1,10µM,.,?,.
Cc1ncc2c(c1CNC(=O)c1ccc3c(c1)OCO3)CCN(C(=O)c1cc3ccccc3n1C)C2,/,/,.,/
COc1ccccc1CNc1nc(Nc2ccc(C)cc2C)c2sccc2n1,?,?,?,.
Cc1ccc(/C=N/Nc2nncn2N)cc1,11.2µM,.,.,.
Cn1c(C(c2cc3ccccc3n2C)c2cc3ccccc3n2C)cc2ccccc21,?,/,/,.
O=C(NCc1cccnc1)/C(=C/c1ccc(-c2ccc(Cl)cc2)o1)S(=O)(=O)c1ccccc1,?,12.6µM,/,4.47µM
Cc1c(C(=O)NCC2(N3CCOCC3)CCCCC2)cnn1-c1nccc(-c2ccccc2F)n1,/,/,.,/
COc1cccc(N2CCN(C(=O)c3nc(-c4ccc(Cl)cc4)n4c3CCCCC4)CC2)c1,16µM,.,?,.
N=C1SCC(=O)N1c1ccccc1Cl,.,.,.,.
Cc1ccc(-n2nc3c(N4CCC(C(=O)NCCc5ccccc5C)CC4)nnc(C)c3c2C)cc1,4.5µM!,?,?,.
CS(=O)(=O)c1ncc(Cl)c(C(=O)Nc2ccc(OC(F)F)cc2)n1,?,?,?,.
CC[N+]1(CC)CCC(=C(c2ccccc2)c2ccccc2)C1C (centres undefined),/,.,.,/
Cc1ccccc1-c1nc(CS(=O)(=O)CC(=O)Nc2c(C)cccc2C)c(C)o1,11.2µM,?,.,.
CCCCS(=O)(=O)c1oc(-c2ccc(F)cc2)nc1S(=O)(=O)c1ccccc1,2.8µM,/,/,5.6µM
COc1ccccc1NC(=O)COC(=O)c1cc2ccccc2cc1O,.,.,.,.
CCCCCCCCNc1ccc(/C=C/c2ccnc3ccccc23)cc1,.,/,/,.
O=C(Nc1ccc(Oc2c(F)c(F)c(F)c(F)c2F)cc1)OC1CCN2Cc3ccccc3N=C12 (centres undefined),10µM,?,?,10µM
COc1cc(-c2coc3c(C(=O)NCc4ccc(OC)c(OC)c4)cccc23)ccc1O,?,?,16µM,.
SMILES,TGFb SMAD3 inh,ATXN2 expr inh,ATXN viability,HepG2 viability
Nc1cc(N)[nH]c(=S)n1,.,/,/,.
c1ccc2c(CCC3CCNCC3)c[nH]c2c1,/,/,.,/
O=C(Cc1ccccc1)CC(CC(=O)c1ccccc1)c1ccccc1 (centres undefined),.,/,.,.
COc1cccc(Cl)c1NC(=O)N1CCN(c2ccnc3cc(Cl)ccc23)CC1,?,/,?,.
COc1cc(Nc2c3ccccc3nc3ccccc23)cc(OC)c1OC,?,?,18µM,.
O=[N+]([O-])c1cc(O)c2ncccc2c1,5µM,5µM,?,4µM
CCN1CCCC1CNC(=O)c1cnn(-c2ncc3c(n2)-c2ccc(OC)cc2CC3)c1C1CC1 (centres undefined),/,/,.,/
